# A selection: hits, their analogues and other compounds. The true share with any hit is near 0.85%.
# TSHR antag: antagonists of human thyroid stimulating hormone receptor; actives 0.2% (n = 330,000); AID 504810; P16473; TSHR-expressing cells, TSH-stimulated cAMP HTRF, 2 h; active compounds read low; activity change, negative = inhibition, % at 11.5 µM;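 active = activity change below a set negative limit, meaning inhibition stronger than a set level, cut at about -70% in these data; inconclusive = activity change between two set negative limits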; note: % is set by controls: 0 for no effect and ±100 for the full control effect
#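 Inhibition of cAMP made by TSHR-expressing cells under TSH stimulation (4nM final, EC80; 2 h, 37 deg C) is quantified with a one-step lysis HTRF kit, anti-cAMP cryptate versus cAMP-d2.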
# CtBP-E1A inh: blocks the CtBP interaction with E1A. AlphaScreen GST-E1A/His-CtBP binding, 1536-well; active compounds read low. activity change, % (test concentration not listed). actives 0.49% (n = 340,000). AID 651724; note: % is set by controls: 0 for no effect and ±100 for the full control effect
#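 Protein mix (5X: 125 nM each GST-E1A, His-CtBP) was incubated with pinned compound 2 h at 37 deg C in dark, in 50 mM Tris pH 8.0 buffer with 300 mM NaCl. Glutathione donor and nickel acceptor beads followed; AlphaScreen signal read after 1 h.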
# BCR signal inh: blocks chronic active B-cell receptor signaling. ABC-DLBCL IkBa-CBG/CBR reporter, luminescence ratio, 4 h. actives 0.05% (n = 340,000). Potency, µM (titrated, usually from 46.1 µM), without a hit: at the highest dose activity change, negative = inhibition, hits mostly inhibitors. AID 493014; active = well fitted inhibition curve with a large enough effect in the signal ratio, with a control signal flat, not every such curve was filed as active; inconclusive = small, poorly fitted or top-dose-only effect, or effect the other way, or a change in a side signal; the % refers to the signal ratio;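 note: potency is the fitted concentration of half-maximal effect; plate controls were basal doxycycline-induced cells for no effect and cells given 10 µM MG132 for full effect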
#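 TMD8 human ABC-DLBCL cells with doxycycline-inducible IκBα–green luciferase fusion and unfused red luciferase, in 0.5% FBS medium; compounds up to 46 uM, 4 h at 37C. Green/red luminescence ratio, filter-overlap corrected, fitted to concentration-response curves.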
# Six1-Eya2 blk: inhibitors of human Six1/Eya2 interaction. activity change, % (test concentration not listed). AlphaScreen GST-Six1/His-Eya2 binding, biochemical; active compounds read low. Q15475+O00167. actives 0.56% (n = 360,000); note: % is set by controls: 0 for no effect and ±100 for the full control effect
#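 Six1/Eya2 binding was read as AlphaScreen signal after compounds were pinned into GST-Six1 plus His-tagged Eya2 (5X stock 250/500 nM) in pH 8.0 Tris/NaCl/TCEP buffer, beads added, then incubated 1 h, 37 C, dark.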
# S-ASM inh: inhibitors of human secretory acid sphingomyelinase. P17405. placental ASM, HMU-PC fluorogenic substrate, 60 min. Potency, µM (doses to about 57.5 µM), inactives show top-dose activity change, negative = inhibition, most hits filed as inhibitors. actives 0.006% (n = 340,000). AID 504937; active = well fitted inhibition curve with a large enough effect; inconclusive = small, poorly fitted or top-dose-only effect; inactive = no such curve, though single readings can be large or run the other way; note: potency is the fitted concentration of half-maximal effect
#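 Fluorogenic HMU-PC substrate (9 uM final) is turned over by placental ASM in 60 min at 37 C after a 10 min compound preincubation. Reaction ended by alkaline stop (pH 10), with fluorescence read at 386/447 nm.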
# * = called active by the depositor; i = inactive; ? = inconclusive; . = no result given. Cut-off read from the data, not from the text of the source, unless noted: active = activity change below about -65%; inconclusive = mostly about -30% to -63%; inactive = weaker than that.
SMILES,TSHR antag,CtBP-E1A inh,BCR signal inh,Six1-Eya2 blk,S-ASM inh
CCOC(=O)Cc1c(C)nc2c(-c3ccccc3)c(C)[nH]n2c1=O,23,-2,3%,-8,3%
Oc1c(C(Nc2cccc(C(F)(F)F)c2)c2ccncc2)ccc2cccnc12 (stereo not drawn),-3,-94*,?,-92*,-12%
C#C[C@]1(OC(C)=O)CCC2C3CCC4=CC(=O)CC[C@@H]4C3CC[C@@]21C (stereo partly drawn),-88*,-1,-16%,-2,-3%
COc1ccc(-c2csc(NC(=O)CSc3nc(C)cs3)n2)cc1,.,2,.,-13,-7%
CC(=O)N1CCc2cc(Br)cc(S(=O)(=O)NCCc3cccc(C)c3)c21,.,.,5%,.,.
CCc1nc2ccc(C(=O)NCc3ccc(N(C)C)cc3)cc2nc1CC,.,.,19%,.,.
C/C(=N/NC(=O)c1ccncc1)c1cc2ccc(O)cc2oc1=O,-6,-5,-7%,-85*,i
Cc1ccccc1OCc1nc2ccccc2c(=O)n1/N=C/c1c[nH]c2ccccc12,0,5,?,-2,-20%
CCN(CC)c1ccc(C(=O)NCc2ccc3c(c2)CCN3C(=O)c2ccc(F)cc2)cc1,.,.,1%,.,.
CCCCNc1c([N+](=O)[O-])cc(C(=O)O)cc1[N+](=O)[O-],-10,-14,9%,6,2%
COCCNC(=O)c1cc(Sc2ccc(F)cc2F)nc2ccccc12,.,.,8%,.,.
CN1CCN(C(=O)c2ccccc2N(Cc2ccccc2)S(=O)(=O)c2ccccc2)CC1,1,-9,-3%,-3,7%
COc1ccccc1N1CCN(C(=O)CN2C(=O)c3cccc4cccc(c34)C2=O)CC1,-8,3,1%,-2,-1%
COc1cccc(C(=O)Nc2ccc(-c3nc4ccccc4s3)cc2Cl)c1,.,.,1%,.,.
N=S(=O)(O)Cc1noc2ccccc12,-11,.,.,.,.
Cc1cccc(NC(=O)CSc2ccc(-c3ccccn3)nn2)c1C,0,-75*,0%,-87*,1%
O=C(NC(=S)NNC(=O)c1cc2ccccc2cc1O)c1ccco1,-10,-94*,?,-91*,-2%
CC(C)(C)c1cc2nc3c(c(=O)n2[nH]1)CN(Cc1ccccc1)C3=O,-79*,-2,1%,-7,173%
COc1ccc(NS(=O)(=O)c2cn(C)cn2)cc1Cl,-142*,.,-27%,20,4%
Cc1cc(C(=O)N/N=C/c2cc([N+](=O)[O-])ccc2O)c2ccccc2n1,-2,19,2%,-92*,-29%
Cc1cccc(OC(C)C(=O)Nc2ncn[nH]2)c1 (stereo not drawn),.,.,1%,.,.
O=C(Cn1nc(Cc2ccncc2)c2ccccc2c1=O)N1CCc2ccccc2C1,-3,-68*,3%,-19,2%
c1cncc(CNc2ncnc3ccc(-c4ccco4)cc23)c1,12,.,8%,.,.
C/C(=N/NC(N)=S)c1cc2ccc(O)cc2oc1=O,5,-6,?,?,i
O=C(CCC(=O)N1CC2CCCN2c2ccccc21)NCc1ccc(Cl)cc1 (stereo not drawn),.,.,13%,.,.
SMILES,TSHR antag,CtBP-E1A inh,BCR signal inh,Six1-Eya2 blk,S-ASM inh
CC(NC(=O)C(=O)Nc1c2c(nn1-c1ccc(F)cc1)CSC2)c1ccccc1 (stereo not drawn),.,.,18%,.,.
CSc1nc(-c2ccc(Cl)cc2Cl)[nH]c(=O)c1C#N,-40,?,?,-72*,-2%
O=C(Cn1c(=O)oc2cc(S(=O)(=O)N3CCCCCC3)ccc21)Nc1cccc(C(F)(F)F)c1,.,.,7%,.,.
CN1CCN(C(c2ccc(Br)cc2)c2cc(Cl)c3cccnc3c2O)CC1 (stereo not drawn),7,-90*,?,?,-3%
Nc1nc2ccc([N+](=O)[O-])c(N)c2s1,22,-72*,?,?,-6%
Oc1c(I)cc(I)c2cccnc12,4,-73*,-2%,-67*,-4%
O=C(O)c1ccc2c(c1Nc1ccccc1)C(=O)c1ccccc1C2=O,-27,?,?,-66*,-1%
Cc1ccc(C(c2sc3nc(-c4ccco4)nn3c2O)N2CCCCC2)cc1 (stereo not drawn),.,.,6%,.,.
Cc1ccccc1-n1nnnc1SC1CCOC1=O (stereo not drawn),-88*,0,0%,5,0%
COc1ccc(Br)cc1CNC(=O)c1cc(=O)[nH]c2ccc(S(=O)(=O)N3CCCCC3C)cc12 (stereo not drawn),.,.,5%,.,.
O=C(CCN1C(=O)/C(=C/c2ccccc2Cl)SC1=S)Nc1cccnc1,-44,.,-14%,-12,5%
CN(Cc1ccco1)S(=O)(=O)c1csc(C(N)=O)c1,-139*,.,-4%,-4,10%
COc1cccc(/C=N/Nc2nc3ccccc3n3cnnc23)c1,-11,?,?,?,1%
CCOC(=O)C(C)Sc1nc(-c2ccccn2)ncc1OC (stereo not drawn),5,.,8%,-91*,-3%
Cc1ccc(O)c(N=Nc2nccs2)c1,0,?,?,-71*,0%
O=S(=O)(c1ccc(NC(=S)NN=Cc2ccccc2O)cc1)N1CCCCC1,.,-89*,.,-86*,-7%
CCOc1ccc(C(=O)N/N=C/c2cccc3cccnc23)cc1,-4,-98*,?,-92*,-1%
COc1ccc(-c2ccc(=O)n(CC(=O)Nc3ccc(N(C)C)cc3)n2)cc1,.,.,-4%,.,.
CNc1nc(-c2ccc(S(=O)(=O)N3CCCCC3)cc2)cs1,13,.,-2%,-3,55%
COc1ccc(S(=O)(=O)/N=C2\C=C(Nc3ccc(O)cc3)C(=O)c3ccccc32)cc1,-42,-88*,?,?,-16%
Cc1ccc(C)c(S(=O)(=O)N2CCN(Cc3ccc(O)c4ncccc34)CC2)c1,-3,-86*,-7%,-79*,1%
COc1cc2c(cc1OC)C(COc1ccc(F)cc1)N(C(=O)c1cccc(F)c1)CC2 (stereo not drawn),.,.,-11%,.,.
O=C1C(Nc2cccc(O)c2)=C(N2CCCCC2)C(=O)c2ccccc21,-3,6,?,-71*,-25%
CO/S(=N\S(=O)(=O)c1ccc(Cl)cc1)c1ccc([N+](=O)[O-])cc1 (stereo not drawn),4,.,.,.,.
Cc1cccc(C(=O)NNc2ncnc3c2cnn3-c2ccc(C)c(Cl)c2)c1,.,.,5%,.,.

# Screening data: PubChem BioAssay, National Center for Advancing Translational Sciences (NCATS)
